High-throughput results from PubChem.
Anthrax LF inh2: anthrax lethal factor protease inhibition; multiplex microsphere protease cleavage assay, LF; inhibition, % at 10 µM; 360,000 tested, 0.12% active; P15917
Autofluor counter: counter-screen for toxin protease inhibitors: compound fluorescence; 360,000 tested, 3.1% active; compound autofluorescence counterscreen, microsphere flow cytometry; active compounds read high; fluorescence intensity (test concentration not listed); in the data active means fluorescence intensity above about 16000; inconclusive means no clear call, values can overlap the other calls
BoNT F protease: blocks Botulinum neurotoxin F light chain protease. Multiplex microsphere protease cleavage assay, flow cytometry. inhibition, % at 10 µM. 360,000 tested, 0.22% active. AID 588497; in the data active means inhibition above about 35%, passing the limit was not always enough; inconclusive means no clear call, values can overlap the other calls
MazEF act: MazEF (E. coli) toxin RNase activation; P0AE70; AID 504720; activation, % at 20 µM; 350,000 tested, 0.32% active; FAM/BHQ RNA-DNA oligo cleavage fluorescence, 5 h; in the data active means activation above about 50%
Target sequence (P0AE70 whole entry, looked up): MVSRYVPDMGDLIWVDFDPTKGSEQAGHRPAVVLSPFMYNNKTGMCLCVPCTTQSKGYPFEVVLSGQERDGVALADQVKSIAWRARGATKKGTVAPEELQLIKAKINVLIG
BoNT A protease: blocks Botulinum neurotoxin A light chain protease; inhibition, % at 10 µM; 360,000 tested, 0.17% active; multiplex microsphere protease substrate cleavage, flow cytometry
Each line names hits and unclear results; the compound was inactive in the other large screens. Only some compounds are listed: those with a hit (about 3.7% of all), similar ones and a draw of the others. Unless noted, no stated cut-off is given here; in the data, active means inhibition above about 30%; inconclusive means no clear call, values can overlap the other calls; inactive means below that.

Cc1cccc(C)c1NC(=O)Nc1nnc([C@H]2C[C@H](O)[C@@H](CO)O2)s1	none (no result: MazEF act)
Cc1sc(NC(=O)c2ccco2)c(CN2CCN(c3ccc(F)cc3)CC2)c1C	none
COC(=O)c1cn(CC(=O)Nc2ccccc2C)c2ccccc12	none
CCOC(=O)/C=c1\s/c(=C(\C#N)C(=O)NC)n(-c2ccccc2)c1=O	none
Cc1noc(C)c1CC(=O)N1CCCC(C(=O)c2ccc(C(C)(C)C)cc2)C1 (configuration not stated)	none
COc1ccc(OC)c(-n2c(-c3ccccc3)n[nH]c2=S)c1	Autofluor counter 22480, BoNT A protease inconclusive
COc1ccc(Br)c(C(=O)N(C)CC(=O)Nc2ccc(N3CCOCC3)cc2)c1	Autofluor counter 21018
CCN(CC)CC(=O)Nc1sc(C)cc1C(=O)c1ccc(C)cc1	BoNT F protease inconclusive
CCOCCC(=O)Nc1cc(Cl)ccc1OC	Autofluor counter 22752
O=C(Nc1ccc(Cl)cc1)C1Cc2c(-c3ccccc3Oc3ccccc3)ccnc2O1 (configuration not stated)	none (no result: MazEF act)
CN(CC(=O)Nc1ccc(N2CCOCC2)cc1)C(=O)c1cccc(Cl)c1Cl	none
Cc1ccc(S(=O)(=O)Nc2cccc(C(=O)NCCCn3ccnc3)c2)cc1F	none
CCCCNC(=O)Nc1cc(C(F)(F)F)c[nH]c1=O	Autofluor counter 24583
Cc1ccc2nc(-c3ccccc3)c(Cc3ccsc3)n2c1	none (no result: MazEF act)
CCCCn1c(=NC(C)=O)c(C#N)cc2c(=O)n3cccc(C)c3nc21	none
O=C(NC1(C(F)(F)F)Oc2ccccc2O1)N1CCC2(CC1)OCCO2	Autofluor counter 21302
O=C(Cc1cccs1)Nc1ccc(S(=O)(=O)N2CCCCC2)cc1	BoNT F protease inconclusive
O=C(Cc1ccc(F)cc1)Nc1nccs1	BoNT F protease 41.9
O=C(Nc1ccon1)c1ccccc1F	Autofluor counter 23297
COc1cc(C2C(C#N)=C(N)Oc3c2oc(CO)cc3=O)ccc1OC(C)C (configuration not stated)	Autofluor counter 20218, BoNT A protease inconclusive
Cc1nn(CCC#N)c(NC(=O)c2ccc(Cl)cc2Cl)c1P(=O)(Nc1ccc([N+](=O)[O-])cc1)N1CCOCC1 (configuration not stated)	Autofluor counter 16178
Fc1ccc(N2CCN(c3ccc4c(C(F)(F)F)cc(C(F)(F)F)nc4n3)CC2)cc1	Autofluor counter 21176
CC(=O)Nc1ccc(S(=O)(=O)N2CCC(c3nc4ccc(C)cc4[nH]3)CC2)cc1	Autofluor counter 24362
COc1ccc(CCCN2CCC(CN3C(=S)NC[C@@H]3Cc3ccccc3)CC2)cc1OC	none
O=C(NC1(C(F)(F)F)NC(=O)N(Cc2ccco2)C1=O)c1cccs1 (configuration not stated)	Autofluor counter 20774
O=C(NC1(C(F)(F)F)NC(=O)N(Cc2cccnc2)C1=O)c1ccccc1 (configuration not stated)	Autofluor counter 20881
O=S(=O)(NCC1CCCO1)c1ccc(Oc2ccccc2)cc1 (configuration not stated)	Autofluor counter 21154
C=CCn1c(SCC(=O)O)nnc1-c1ccccc1	Autofluor counter 22122
CCOC(=O)C(C(=O)OCC)c1cc(Br)c2noc3c2c1C(=O)c1ccccc1-3	Anthrax LF inh2 58, MazEF act 178, BoNT A protease 68
O=C(NCCCn1ccnc1)c1sc2cccc(F)c2c1Cl	Autofluor counter 21856
Cc1c(NC(C)c2ccccc2O)c(=O)n(-c2ccccc2)n1C (configuration not stated)	Autofluor counter 24008
CCOC(=O)c1cc2ccccc2n1C1CCN(CCc2ccccc2)CC1	none (no result: MazEF act)
CCc1ccc([C@@H]2CC=C(C(=O)O)[C@H](c3ccc(C(C)(C)C)cc3)N2S(=O)(=O)c2ccc(C)cc2)cc1	none
CCOC(=O)C1CCCN(CCC(C)c2ccccc2)C1 (configuration not stated)	Autofluor counter 21853
CCCCCCCCN1C(=O)[C@H](CC(=O)NCC2CCCCC2)C[C@@]2(C(=O)OC)CCCCC=C12	none (no result: MazEF act)
Cc1ccc(N2C(=O)CC(n3nc(C)cc3C)C2=O)cc1 (configuration not stated)	Autofluor counter 16252, BoNT A protease inconclusive
O=C(COC(=O)CCc1ccccc1)Nc1ncc(Cl)cc1Cl	Autofluor counter 16931
Nc1c(N(CCC2=CCCCC2)C(=O)c2ccc([N+](=O)[O-])o2)c(=O)[nH]c(=O)n1Cc1ccccc1	none (no result: Anthrax LF inh2, Autofluor counter, BoNT F protease, BoNT A protease)
OC(c1ccccc1)c1nc(-c2cc(F)cc(F)c2)cs1 (configuration not stated)	none (no result: MazEF act)
COc1ccc(CNCC(O)(c2ccccc2)c2ccc(Cl)cc2)cc1 (configuration not stated)	none
CCOC(=O)N1CCN(Cc2ccccc2Cl)CC1	Autofluor counter 22232
CC1=C(C(=O)N(C(C)C)C(C)C)CC(CC(=O)NCc2cccs2)C(=O)N1Cc1ccc(C(C)(C)C)cc1 (configuration not stated)	none (no result: MazEF act)
CC(C)NC(=O)Nc1ccc2c(c1)C(=O)N([C@H](C)CO)C[C@H](C)[C@@H](CN(C)Cc1ccc3c(c1)OCO3)OCCCC[C@@H](C)O2	none
CC1Cc2ccccc2N1C(=O)Cc1cccs1 (configuration not stated)	Autofluor counter 17722
N#C/C(=N\O)c1nc2ccccc2s1	none
Cc1cc(C(C)(C)C)nc2[nH]n(-c3ccccc3)c(=O)c12	Autofluor counter 20895
O=C(CSc1nc2ccccc2c(=O)[nH]1)Nc1ccc(S(=O)(=O)N2CCCC2)cc1	Autofluor counter 16902, BoNT A protease inconclusive
CN(c1ccccc1)S(=O)(=O)c1cccc(NC(=O)Cn2cnc3ccccc3c2=O)c1	BoNT F protease inconclusive
COc1ccc(CCNC(=O)C(C(=O)c2ccc(F)cc2)n2ccccc2=O)cc1OC (configuration not stated)	none
CCOC(=O)c1ccc(NC(=O)CN2C(=O)CSC2=O)cc1	Autofluor counter 22745
O=C(NCCN1CCOCC1)c1ccc(-c2ccccc2)cc1	Autofluor counter 20391
COc1ccc(NC(=O)c2cc(C3CCCCN3S(=O)(=O)c3cn(C)cn3)on2)c(C)c1 (configuration not stated)	none (no result: MazEF act)
CCCNC(=O)C1(C)CCCN(C(=O)c2cc(C)n(C(C)(C)C)n2)C1 (configuration not stated)	none (no result: MazEF act)
CCc1nc2ccccc2n1Cc1ccccc1OC	none
Cc1ccc(CN(C)C(=O)c2ccccc2Oc2ccccc2)o1	Autofluor counter 21202
CCOC(=O)N1CCC(NC(=O)CCc2c(C)nc3nc(C)nn3c2C)CC1	none
N#Cc1c(-c2ccc(Cl)cc2)n(O)c2ccccc12	none
CCC(C)CNC(=O)c1[nH]c(C(F)(F)F)nc1-c1ccccc1 (configuration not stated)	none (no result: MazEF act)
Cc1ccc(O)c(C(=O)c2cc(C#N)c3nc4ccccc4n3c2)c1	MazEF act 90.2
COC(=O)COc1nsnc1N1CCOCC1	Autofluor counter 24961
Oc1ccc(C=NN=Cc2ccco2)c(O)c1	none
